The full list was thinned out, with hits kept by preference.
KDM5B inhibitor = inhibitors of human KDM5B histone demethylase; Q9UGL1; hit rate 2.6% among 220,000; Potency, µM (top dose mostly 57.7 µM), hits mostly inhibitors; KDM5B demethylase, FDH-coupled NADH fluorescence (FDH is formaldehyde dehydrogenase); active = well fitted inhibition curve with a large enough effect; note: 0% is about no effect; nearly all actives have a fitted effect of over 70% in size
Target sequence (Q9UGL1 whole entry, looked up): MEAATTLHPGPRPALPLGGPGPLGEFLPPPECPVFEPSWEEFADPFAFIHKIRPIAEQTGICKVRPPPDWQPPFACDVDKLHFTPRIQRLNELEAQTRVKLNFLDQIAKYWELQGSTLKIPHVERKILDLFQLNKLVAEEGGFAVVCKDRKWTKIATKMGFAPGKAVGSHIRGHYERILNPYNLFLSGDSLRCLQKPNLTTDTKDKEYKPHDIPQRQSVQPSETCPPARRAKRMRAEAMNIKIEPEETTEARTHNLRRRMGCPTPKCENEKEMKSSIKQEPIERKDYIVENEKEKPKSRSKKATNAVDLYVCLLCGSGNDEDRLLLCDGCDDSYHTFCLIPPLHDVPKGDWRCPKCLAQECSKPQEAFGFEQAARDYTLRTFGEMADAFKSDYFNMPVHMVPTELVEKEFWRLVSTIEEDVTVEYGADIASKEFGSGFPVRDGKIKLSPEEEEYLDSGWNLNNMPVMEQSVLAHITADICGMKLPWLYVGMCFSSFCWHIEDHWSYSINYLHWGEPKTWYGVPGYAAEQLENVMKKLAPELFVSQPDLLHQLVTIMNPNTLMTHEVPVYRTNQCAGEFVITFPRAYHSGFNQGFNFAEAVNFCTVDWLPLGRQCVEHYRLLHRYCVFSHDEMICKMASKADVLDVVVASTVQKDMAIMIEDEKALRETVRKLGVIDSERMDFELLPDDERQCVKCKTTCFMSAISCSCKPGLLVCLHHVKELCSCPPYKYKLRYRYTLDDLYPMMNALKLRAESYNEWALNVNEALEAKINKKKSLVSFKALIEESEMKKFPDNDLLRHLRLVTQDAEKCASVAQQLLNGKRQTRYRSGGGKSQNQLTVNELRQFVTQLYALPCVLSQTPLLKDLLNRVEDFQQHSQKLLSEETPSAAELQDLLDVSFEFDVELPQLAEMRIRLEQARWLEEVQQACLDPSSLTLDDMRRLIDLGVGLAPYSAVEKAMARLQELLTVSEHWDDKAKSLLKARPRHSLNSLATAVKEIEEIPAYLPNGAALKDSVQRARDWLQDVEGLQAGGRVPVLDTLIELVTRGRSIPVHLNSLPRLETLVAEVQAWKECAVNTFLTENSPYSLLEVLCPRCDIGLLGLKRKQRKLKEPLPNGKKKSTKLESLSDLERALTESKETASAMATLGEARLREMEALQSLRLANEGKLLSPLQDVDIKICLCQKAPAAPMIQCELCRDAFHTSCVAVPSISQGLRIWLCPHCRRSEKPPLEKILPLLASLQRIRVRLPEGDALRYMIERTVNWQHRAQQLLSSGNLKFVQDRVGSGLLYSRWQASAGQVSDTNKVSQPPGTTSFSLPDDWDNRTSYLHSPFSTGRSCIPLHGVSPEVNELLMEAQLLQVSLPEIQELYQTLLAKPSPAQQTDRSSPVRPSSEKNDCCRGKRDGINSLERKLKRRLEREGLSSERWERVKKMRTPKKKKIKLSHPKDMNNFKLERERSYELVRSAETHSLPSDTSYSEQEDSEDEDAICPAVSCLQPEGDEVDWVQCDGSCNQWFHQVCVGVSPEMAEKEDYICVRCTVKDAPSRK
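Compound dilutions met 200 nM (final) KDM5BΔAP for 10 min at room temperature before substrate addition. The substrate mix held 12.5 µM H3K4me3 with cofactors 25 µM α-ketoglutarate and 50 µM Fe²⁺. NADH signal gain over 30 min defined activity.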
* hit, by the source's call; i = inactive. Potency is the fitted concentration of half-maximal effect.

SMILES	KDM5B inhibitor
CC(C)C(C)NC(=O)c1ccc(Cl)cc1 (stereo not given)	i
Cc1cc(N2CCOCC2)nc2ccc(NC(=O)NC(C)C)cc12	i
Cc1cccc(NC(=O)N2CCc3c(c4ccccc4n3C)C2)c1C	22.4µM*
CN(C)[C@@H]1[C@@H](NC(=O)c2cc(=O)n(-c3ccccc3)[nH]2)[C@H]2CCO[C@H]21	i
CCCn1cc(-c2ccnc(NCc3cccc(C)c3)n2)c(C)n1	28.2µM*
Cc1ccccc1CC(=O)N1CCN(c2ncnc3nc[nH]c23)CC1	i
COC[C@@H]1[C@H](C(=O)NCc2cc(OC)ccc2OC)CCC(=O)N1C	i
Cc1cc(OCCN(C)C)c(C)c2c1CC[C@@H]([C@H](C)C(=O)NCc1cccs1)C2	i
C[S+](=O)([O-])CCn1ncc2cc(OCc3cccc(-c4ccccc4O)c3)ccc21	i
CNc1nc2c(c(C(=O)N3CCCC3)n1)CN(S(=O)(=O)C1CC1)CC2	i
Cc1cccc(/C=C(/C(=O)O)c2cccs2)c1	i
Cn1nccc1C(=O)NCC1Cn2cccc2CN1Cc1ccccc1 (stereo not given)	22.4µM*
CCCC(C#N)NC(=O)Cc1c[nH]c2ccccc12 (stereo not given)	i
CCN(CC)CCNC(=O)CCn1ccc2cc(S(=O)(=O)N3CCCCC3)ccc21	i
CCOc1ccc(C(=O)NCCc2csc(-c3cccc(C)c3)n2)cc1	i
Cc1ccc(-c2nonc2NC(=O)COc2cccc(C)c2)cc1	i
COc1ccc(Cl)cc1-c1ncc2c(n1)OCCN(Cc1ccc(F)cc1F)C2=O	35.5µM*
COc1ccc(NC(=O)Cn2c(N(C)Cc3ccccc3)nc(C)cc2=O)cc1OC	i
C#CCNC(=O)c1nc(-c2ccc(Cl)cc2)c2cnccn12	39.8µM*
COc1cccc2cc(-c3cc(=O)oc4cc(C)c(C)cc34)oc12	i
CCN(CC)c1nc2ccccc2nc1C(=O)Nc1ccccc1F	i
O=C(NCc1ccc(-n2cccn2)cc1)c1ccc(Cl)cc1F	i
COCCc1noc(-c2nc(-c3ccc(OC)c(OC)c3)no2)n1	i
Cc1ccc(Nc2cc(C(=O)N3CCOCC3)c3ccccc3n2)cc1	i
CCCOc1ccc(NC(=O)COc2ccccc2C)c2cccnc12	i
SMILES	KDM5B inhibitor
CC1(C(=O)NCC2CC2)CCCc2cnc(Nc3ccccc3)nc21 (stereo not given)	i
Cc1onc(-c2ccccc2)c1-c1ccnc(N)n1	i
Cc1cccc(C)c1-c1nc(C(=O)N(C)C)n2ccccc12	39.8µM*
CC(NC(=O)c1cc(C2CC2)nc2ccccc12)C1CC1 (stereo not given)	i
COc1ccc(OCC(=O)NCC(c2ccc(C)cc2)N2CCCC2)cc1 (stereo not given)	i
O=C(c1ccoc1)N1CC[C@@H]2COCCN(Cc3ccccc3)[C@@H]2C1	i
CCCn1nc(C(=O)N2CCN(S(=O)(=O)c3ccc(C)cc3C)CC2)c2ccccc2c1=O	i
COCc1ccc(C(=O)N[C@@H]2COCC[C@@H]2OCc2c(C)noc2C)o1	i
CC(C)CCNC(=O)c1cc(-c2ccncc2)nc2ccc(S(=O)(=O)N3CCOCC3)cc12	i
COC(=O)c1ccc(/C=C(\C#N)C(=O)Nc2ccccc2C(=O)O)cc1	i
Cn1cc(-c2cnc3[nH]cc(CC(=O)Nc4ccccc4Cl)c3c2)cn1	31.6µM*
CCC1CCc2nc3ccc(Cl)cc3c(-c3ccccc3F)c2C1 (stereo not given)	i
Cc1ccc(/C(C#N)=C\c2cc(C)n(C)c2C)cc1	i
CC(C)CC(=O)N1CCC(NC(=O)c2ccc3ccccc3n2)CC1	i
COC(=O)c1ccccc1NC(=O)Cn1nc(C)c2nn(-c3ccc(Cl)cc3)c(C)c2c1=O	i
COc1ccc(NC(=O)c2ccccc2NC(=O)CSc2nc3ccc(C)cc3[nH]2)cc1	i
Cc1noc(C)c1C(=O)N1CCCC(c2nnc3n2CCNC3)C1 (stereo not given)	i
CCNc1ncc(C(=O)N[C@H](c2cnn(C)c2)C2CC(O)C2)cn1 (stereo not given in full)	28.2µM*
Cn1ccc2c(C(=O)NCCC(N)=O)nc(-c3cccc(CO)c3)cc21	i
COc1ccc(NC(=O)Nc2ccc(C)n(CC(=O)O)c2=O)cc1	i
O=C(c1cc(-c2ccccc2F)cc2c1OCCN2Cc1cccnc1)N1CC(O)C1	39.8µM*
CCCCCC(=O)NC(N1CCCCC1)C(Cl)(Cl)Cl (stereo not given)	i
CC(=O)c1cc(C(=O)NCc2cccnc2N(C)Cc2ccccc2)cs1	i
Cn1c(C(=O)Nc2cccc3ncccc23)c(Cl)c2ccccc21	i
CSCc1ccc(C(=O)N(CC2CCOC2)C2CC2)cc1 (stereo not given)	i
SMILES	KDM5B inhibitor
CCc1noc(CN(CC)C(=O)c2cc(-c3ccccc3)nn2C)n1	i
COCCNC(=O)c1ccc2nnc(-c3ccc(Cl)cc3Cl)n2c1	i
O=C(C1CCCN1S(=O)(=O)c1ccccc1)N1CCCCC1 (stereo not given)	i
C#CCNC(=O)c1nc(-c2ccc(Cl)cc2Cl)c2ccccn12	89.1µM*
CC(C)NC(=O)c1noc(-c2ccc[nH]c2=O)n1	i
CC(=O)N1C[C@@H]2CCCN3CCC[C@@H]([C@H]23)[C@H]1CCCC(=O)NCCCN1CCCCC1	25.1µM*
COc1cc(=O)n2c(c1C(=O)NCc1cccc(C(F)(F)F)c1)CCCC2	i
COc1ccccc1-c1nc2nccc(-c3cc4ccccc4o3)n2n1	25.1µM*
FC(F)(F)Oc1ccc(CN2CCOC[C@H](Oc3cccnc3)C2)cc1	i
COc1ccc(-c2coc3cc(OCC(=O)NCc4ccc(Cl)cc4)ccc3c2=O)cc1OC	i
CC(C)c1cccc(NC(=O)c2ccc(Cn3ccn4nc5c(c4c3=O)CCCC5)cc2)c1	22.4µM*
COC[C@@H]1CN(C(=O)CN2CCOCC2)C[C@H]1c1ccncc1	i
CN1CCC(OC2CCN(C(=O)c3ccc(Cl)cc3)CC2)CC1	i
COc1ccc(CN2CCc3nc(C)nc(-c4ccc(OC)cc4)c3CC2)cc1	i
CN(C)c1ncc2c(n1)C(C)(C(=O)Nc1ccccc1)CCC2 (stereo not given)	35.5µM*
COc1ccc(OC)c(CN2CCCn3nc(C)c(-c4cccnc4N4CCOCC4)c32)c1	12.6µM*
COc1cc(-c2ccnc3nc(C4CCC4)nn23)cc(OC)c1OC	22.4µM*
CCC(C)C(=O)Nc1c(C(=O)OC)n(CC2CCCO2)c2ncc(NC(C)CO)cc12 (stereo not given)	28.2µM*
COCCN1C(=O)c2cccn2CC1CNS(=O)(=O)c1ccc(F)cc1 (stereo not given)	i
COc1ccc(-c2cc(N3CCC(NC(=O)c4ccc(Br)cc4)C3)n[nH]2)cc1 (stereo not given)	11.2µM*
Cc1noc(CS(=O)(=O)Cc2ccccc2C)n1	i
CCOc1cccc(/C=C2/Cc3c(O)cccc3C2=O)c1	i
COc1ccc2c(=O)c(Oc3ccccc3Br)c(C)oc2c1	i
COc1cc(C2CC(=O)N(c3ccc(C)cc3)C3=C2C(=O)OC3)cc(OC)c1OC (stereo not given)	i
CC(C)(C)c1cc(C(=O)N2CCCC2)nn2cccc12	i
CCOC(=O)Cn1c(=O)c2c3c(sc2n(CCN2CCCC2)c1=O)CC(C)CC3 (stereo not given)	i
CCN1CCN(CCOc2ccc3c(=O)c(-c4ccc(Cl)cc4)c(C)oc3c2)CC1	i
